This excerpt belongs to a sample that is enriched for hits.
TbREL1 inh: TbREL1 inhibition, primary screen; P86926; TbREL1 RNA ligation, FRET fluorescence; AID 1117264; inhibition, % at 9.66 µM; 89,000 compounds, 0.49% hits;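 active means inhibition above the mean inhibition across all screened compounds plus 3 SD, cut at about 11% in these data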;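 further: 0% = plate median of test wells and 100% = NSC42067 control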
Target sequence (P86926 whole entry, looked up): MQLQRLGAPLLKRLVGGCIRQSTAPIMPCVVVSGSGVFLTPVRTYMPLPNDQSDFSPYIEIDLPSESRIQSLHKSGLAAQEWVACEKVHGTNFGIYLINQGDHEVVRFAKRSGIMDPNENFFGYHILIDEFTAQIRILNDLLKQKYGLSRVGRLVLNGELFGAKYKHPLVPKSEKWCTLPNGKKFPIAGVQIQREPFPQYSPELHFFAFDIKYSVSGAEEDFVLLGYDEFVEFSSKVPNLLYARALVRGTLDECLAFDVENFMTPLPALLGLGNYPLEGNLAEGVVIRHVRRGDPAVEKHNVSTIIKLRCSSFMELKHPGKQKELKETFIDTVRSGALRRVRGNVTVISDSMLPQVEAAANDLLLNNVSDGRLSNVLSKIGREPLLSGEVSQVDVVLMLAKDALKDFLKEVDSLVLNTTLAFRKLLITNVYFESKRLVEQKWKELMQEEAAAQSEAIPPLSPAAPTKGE
TbREL1 confirm: TbREL1 inhibition, confirmation | TbREL1 RNA ligation, FRET fluorescence | shares compounds with TbREL1 inh | inhibition, % at 9.66 µM | AID 1117282 | 390 compounds, 37% hits;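 active means mean inhibition across replicates above a set limit taken from the earlier primary screen, cut at about 11% in these data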;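 further: 0% = REL1 with substrate and DMSO and 100% = REL1 plus control inhibitor NSC42067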
* marks the source's active call; other numbers are inactive results.

SMILES	TbREL1 inh	others
COc1ccc(OCCN2CCN(S(=O)(=O)c3ccccc3C#N)CC2)cc1	7
COc1ccc(CN(CCN2CCOCC2)C(=O)c2ccc(F)cc2F)cc1OC	-1
CCNC(=S)NNC(=O)c1cnccn1	5
COc1ccc(OC)c(-c2nnc(SCC(=O)N3CCOCC3)o2)c1	0
CC(C)(C)CC(=O)Nc1nnc(SCC(=O)NC2CCCC2)s1	1
C/C(=N\Nc1ccc(Cl)c(C(=O)O)c1)c1cccc([N+](=O)[O-])c1	2
O=C(CN(Cc1ccc(F)cc1)C(=O)CNS(=O)(=O)c1ccc(F)cc1)NCc1ccco1	-4
CCC(C)NC(=O)CSc1nnc(-c2cc(OC)c(OC)c(OC)c2)o1 (stereo not given)	-1
COc1ccc2cc(-c3cn(C(=O)N(c4ccccc4)c4ccccc4)nn3)ccc2c1	1
COC(=O)C1=C(C)N(Cc2ccccc2)C(=NCc2ccc(OC)cc2)N[C@H]1c1ccccc1	10
Cc1c(NC(=O)CN2CCN(c3ccccc3)CC2)c(=O)n(-c2ccccc2)n1C	3
O=C(Nc1nc(-c2ccco2)c(-c2ccco2)s1)c1cnccn1	20*	TbREL1 confirm=3
CCNC(=S)NNC(=O)CSc1nnc(-c2ccccc2)n1-c1ccc(Cl)cc1	-6
Cc1cc(C)c2sc(N(CCCN(C)C)C(=O)c3ccc(Br)s3)nc2c1	5
C#CCOCCOCCOCCNc1nc(N2CCN(C(=O)[C@H](CCCCN)n3cc([C@@H](N)[C@H](C)CC)nn3)CC2)nc(N2CCN(C(=O)[C@H](CCC(=O)O)n3cc([C@@H](N)CCCCN)nn3)CC2)n1	4
COC(=O)c1ccc(N2C(=O)CC(SCC(=O)Nc3ccc(OC)cc3)C2=O)cc1 (stereo not given)	13*	TbREL1 confirm=3
CCn1c(Cc2cccs2)nnc1SCC(=O)Nc1ccc(OCc2ccccc2)cc1	-2
Cc1ccc(-n2c(SCC(=O)Nc3ccc(Oc4ccccc4)cc3)nnc2-c2ccco2)cc1	4
Cc1cccc(Cn2cc(COC(=O)Nc3ccc(F)cc3)nn2)c1	15*	TbREL1 confirm=0
Cc1cccc(Cl)c1-n1nnnc1C1(C)CSCC(=O)N1Cc1ccc(F)cc1 (stereo not given)	-3
COc1ccc(-n2c(SCC(=O)Nc3ccc(S(=O)(=O)Nc4nccs4)cc3)nnc2-c2cccs2)cc1	-3
CC1=C(C(=O)N(C(C)C)C(C)C)CC(CC(=O)NCCCN(C)C)C(=O)N1Cc1ccc(C(C)(C)C)cc1 (stereo not given)	17*	TbREL1 confirm=11
O=C(N[C@H](C(=O)N1CCC[C@H]1C(=O)NCCc1ccccc1Cl)C1CCCCC1)c1cccs1	-3
CCN1C(=NCc2cccc(Cl)c2)N[C@@H](c2cccc(F)c2)C(C(=O)OC)=C1C	7
O=C(CSc1nnc(-c2ccco2)c(-c2ccco2)n1)Nc1ccccc1	24*	TbREL1 confirm=8
SMILES	TbREL1 inh	others
Clc1nssc1=Nc1nncs1	18*	TbREL1 confirm=19*
COc1cccc(NC(=O)CSc2nnc(-c3ccco3)c(-c3ccco3)n2)c1	11*	TbREL1 confirm=5
COC[C@H]1CCCN1c1cccc2c1S(=O)(=O)N1CC[C@@H](C1)O2	-1
COC(=O)C1=C(C)N(C)C(=NCc2ccc(C(F)(F)F)cc2)NC1c1ccc(F)cc1 (stereo not given)	7
c1ccc(-c2ccc(C3=Nn4c(nnc4-c4ccccc4)SC3)cc2)cc1	0
O=S(=O)(c1ccc(F)cc1)n1c(CN2CCOCC2)nc2ccccc21	-1
CCC[C@H]1[C@@H](NCC2CCCCC2)CC[C@@]23CCCN2C(=O)CCC[C@@H]13	2
O=C(NCc1ccco1)O[C@H]1CC[C@@]23CCCN2C(=O)CCC[C@H]3C1	2
Cc1ccc(-n2c(SCC(=O)c3ccccc3Br)nnc2-c2ccncc2)cc1	-4
N#Cc1ccccc1S(=O)(=O)N1CCN(CC(O)CN2CCOCC2)CC1 (stereo not given)	20*	TbREL1 confirm=11
O=S1(=O)c2c(cccc2N2CCC[C@H]2CO)O[C@H]2CCN1C2	-1
N#CC1=C(N)n2c(s/c(=C\c3ccco3)c2=O)=C(C#N)C1c1ccco1 (stereo not given)	27*	TbREL1 confirm=8
c1ccc(OCCNc2nc(NCC3CC3)nc3cc(-c4ccccc4)sc23)cc1	9
COc1cccc(C(=O)NCCCNC(=O)c2ccco2)c1	5
COc1cc(C(=O)O)ccc1OCc1ccccc1	3
Cc1ccc(S(=O)(=O)N2CCCC(C(=O)Nc3c(C)n(C)n(-c4ccccc4)c3=O)C2)cc1C (stereo not given)	0
COc1ccc(C(=O)NCCN2C(=O)C3C4C=CC(C4)C3C2=O)cc1OC (stereo not given)	1
O=C(O)c1ccnc(C(=O)O)c1	13*	TbREL1 confirm=16*
CC(C)OP(=O)(O)C(C)NC(=O)OCc1ccccc1 (stereo not given)	4
COc1ccc(C2C(C(=O)Nc3ccc(F)cc3)CCC(=O)N2c2ccc(OC)cc2)cc1 (stereo not given)	-3
O=c1c(O[C@H]2O[C@@H](CO)[C@H](O)[C@@H](O)[C@@H]2O)c(-c2ccc(O)cc2)oc2cc(O)cc(O)c12	3
Cc1ccc(C(=O)N2CCC(C(=O)c3ccc(Cl)cc3)CC2)cc1	0
CCC(=O)Nc1cc(C)c(NC(=O)C23CC4CC(CC(C4)C2)C3)cn1	-3
CC1(C)CC(NC(=O)c2ccc(-c3ccc([N+](=O)[O-])cc3)o2)CC(C)(C)N1	12*	TbREL1 confirm=4
CCCCCn1c(=N)n(CC(O)COc2ccccc2OC)c2ccccc21 (stereo not given)	11*	TbREL1 confirm=10
O=C(Cc1ccccc1)Nc1nnc(-c2cccnc2)s1	0
C=CCNC(=O)N1CCN(Cc2nc3ccccc3c(=O)[nH]2)CC1	0
